{"source": "PubChem BioAssay AID431", "about": "(Sanford-Burnham Center for Chemical Genomics, 2006)", "note": "Among all 63,000 compounds or so, about 1,100 (1.7%) were called active.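 The calls were made as follows: active = compounds whose percent cytotoxicity in the single-dose primary screen, scaled between solvent and toxic-drug controls, exceeds 50; inactive = the rest.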 For the sample, actives were picked, then their nearest neighbours and some compounds at random. Entries with a potency or affinity are not part of this list.", "data": [{"experiment": "viability loss of HPDE-C7K cells – cell-based, fluorescence, HTS, primary screen (AID 431);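 also: 0% = DMSO solvent wells and 100% = doxorubicin-treated wells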", "details": "HPDE-C7K KRASV12 cells, Alamar Blue viability, 48 h; at 10 µM; active compounds read high", "values": [{"smiles": "COc1cccc2sc(Nc3nnc(-c4ccccc4Cl)o3)nc12", "cytotoxicity": "31.7% (inactive)"}, {"smiles": "COCCOC(=O)c1c(C)oc2ccc(NS(=O)(=O)c3ccccc3)cc12", "cytotoxicity": "17.1% (inactive)"}, {"smiles": "CCCC1COC(Cn2cncn2)(c2ccc(C)cc2)O1", "note": "(stereo not drawn)", "cytotoxicity": "-8.6% (inactive)"}, {"smiles": "Cc1cccnc1Nc1nc(-c2ccc(O)cc2O)cs1", "cytotoxicity": "78% (active)"}, {"smiles": "CCC(CC)C(=O)Nc1cccc(C(=O)NCc2ccco2)c1", "cytotoxicity": "-2.1% (inactive)"}, {"smiles": "COc1cc2nc(-c3ccccc3)nc(N3CCCC3)c2cc1OC", "cytotoxicity": "27.3% (inactive)"}, {"smiles": "O=C(OCc1nc2ccccc2s1)c1cccc(S(=O)(=O)N2CCOCC2)c1", "cytotoxicity": "4.7% (inactive)"}, {"smiles": "COc1cc2c3c(c1)C1(C(=O)N3C(C)(C)C=C2C)C(C#N)=C(N)Oc2cc(O)ccc21", "note": "(stereo not drawn)", "cytotoxicity": "-21.4% (inactive)"}, {"smiles": "Cc1csc2ncc(C(=O)NCc3ccccn3)c(=O)n12", "cytotoxicity": "-11.8% (inactive)"}, {"smiles": "O=C(CSc1nnc(CCc2nc3ccccc3[nH]2)n1-c1ccccc1)NCc1ccco1", "cytotoxicity": "-22.8% (inactive)"}, {"smiles": "Cc1c(-c2nc(N)nc(Nc3ccccc3F)n2)oc2ccccc12", "cytotoxicity": "14.6% (inactive)"}, {"smiles": "CCc1cc2c(N3CCN(c4nnc(CC)s4)CC3)ncnc2s1", "cytotoxicity": "19.4% (inactive)"}, {"smiles": "COCCCN1C(=O)c2[nH]nc(-c3ccccc3O)c2C1c1cccc(Cl)c1", "note": "(stereo not drawn)", "cytotoxicity": "18.6% (inactive)"}, {"smiles": "CCOC(=O)c1[nH]c(C)c(/C(O)=C2\\C(=O)C(=O)N(CCCn3ccnc3)C2c2ccncc2)c1C", "note": "(stereo not drawn)", "cytotoxicity": "11.3% (inactive)"}, {"smiles": "O=C(Nc1ccc(S(=O)(=O)N2CCCc3ccccc32)cc1)C1CCCO1", "note": "(stereo not drawn)", "cytotoxicity": "12.3% (inactive)"}, {"smiles": "Cc1cc(O)c(-c2cc(C(=O)Nc3ccc(S(=O)(=O)N4CCOCC4)cc3)[nH]n2)cc1C", "cytotoxicity": "6.5% (inactive)"}, {"smiles": "COc1ccc(-c2oc3ncnc(NCCN4CCOCC4)c3c2-c2ccc(OC)cc2)cc1", "cytotoxicity": "4% (inactive)"}, {"smiles": "Cc1ccc(-n2c(Cc3cccn3C)nnc2SCC(=O)Nc2nnc(C)s2)cc1", "cytotoxicity": "-0.8% (inactive)"}, {"smiles": "COc1ccc(NS(=O)(=O)c2ccc3oc4ccccc4c3c2)cn1", "cytotoxicity": "35.2% (inactive)"}, {"smiles": "N#CC1=C(N)Oc2cc(O)ccc2C1c1ccncc1", "note": "(stereo not drawn)", "cytotoxicity": "-1.3% (inactive)"}, {"smiles": "CCCCNC(=O)C(C#N)c1nc2ccccc2nc1N1CCCC1", "note": "(stereo not drawn)", "cytotoxicity": "-16.3% (inactive)"}, {"smiles": "Cc1ccc2c(c1)CC1(CN2C)C(=O)OC2(CCCCC2)OC1=O", "cytotoxicity": "-4.6% (inactive)"}, {"smiles": "COCCNC(=O)c1ccccc1-c1ccccc1C(=O)O", "cytotoxicity": "7.4% (inactive)"}, {"smiles": "O=C1c2ccccc2C(=O)N1CCN1CCOCC1", "cytotoxicity": "-1.3% (inactive)"}, {"smiles": "Cc1ccc(-c2nnn(CC(=O)N(c3ccccc3)C(C(=O)NC3CCCC3)c3ccco3)n2)o1", "note": "(stereo not drawn)", "cytotoxicity": "-7.9% (inactive)"}, {"smiles": "CC(=O)NC(CC(C)C)C(=O)NC(=O)NCc1ccccc1", "note": "(stereo not drawn)", "cytotoxicity": "15.8% (inactive)"}, {"smiles": "Cc1c(C(=O)OC2CCCC2)[nH]c2c1C(=O)CC(c1ccco1)C2", "note": "(stereo not drawn)", "cytotoxicity": "53.7% (active)"}, {"smiles": "Cn1c(NCc2ccco2)nc2c1c(=O)n(Cc1ccc(Cl)c(Cl)c1)c(=O)n2C", "cytotoxicity": "8.9% (inactive)"}, {"smiles": "Cc1cc(NC(=O)COc2ccc(N(C)S(=O)(=O)c3ccccc3)cc2)no1", "cytotoxicity": "-0.8% (inactive)"}, {"smiles": "O=C(Nc1ccc(CN2CCCCC2)cc1)c1ccc(Br)o1", "cytotoxicity": "-24.8% (inactive)"}, {"smiles": "CCOC(=O)c1c(N)n[nH]c1-c1ccc(OC)cc1", "cytotoxicity": "6.6% (inactive)"}, {"smiles": "CCCn1c(NCc2ccco2)nc2ccccc21", "cytotoxicity": "-3.7% (inactive)"}, {"smiles": "CCOc1ccc(C(=O)NCc2cccnc2)cc1", "cytotoxicity": "0.5% (inactive)"}, {"smiles": "Cc1ccc(CNS(=O)(=O)c2ccc3oc(C(=O)O)c(C)c3c2)cc1", "cytotoxicity": "1.5% (inactive)"}, {"smiles": "CC(=O)Nc1ccc(S(=O)(=O)N2CCC(NC(C)=O)(c3cccc(F)c3)CC2)cc1", "cytotoxicity": "8% (inactive)"}, {"smiles": "Fc1ccc2[nH]c3c(N4CCN(c5ccccc5)CC4)ncnc3c2c1", "cytotoxicity": "-3.9% (inactive)"}, {"smiles": "COc1cc(S(=O)(=O)N2CCN3CCCC3C2)ccc1-n1cnnn1", "note": "(stereo not drawn)", "cytotoxicity": "6.5% (inactive)"}, {"smiles": "CCCn1c(=O)c(C(=O)Nc2nnc(C)s2)c(O)c2ccccc21", "cytotoxicity": "62.2% (active)"}, {"smiles": "COc1ccc(OC)c(NC(=O)CSc2nnc(Cn3c(=O)sc4ccccc43)n2C)c1", "cytotoxicity": "4.6% (inactive)"}, {"smiles": "COCCn1c(-c2ccc(Cl)cc2)cnc1SCC(=O)NCc1cccs1", "cytotoxicity": "-6.5% (inactive)"}, {"smiles": "CC(=O)Nc1cc(C(F)(F)F)ccc1N1CCOCC1", "cytotoxicity": "-2.7% (inactive)"}, {"smiles": "O=C(Nc1cccc(Cl)c1N1CCCC1)c1ccc(Br)o1", "cytotoxicity": "93% (active)"}, {"smiles": "CC(=O)c1cc2c(cc1NS(=O)(=O)c1ccc3c(c1)OCCO3)OCO2", "cytotoxicity": "37.2% (inactive)"}, {"smiles": "OCC(CO)(CO)N=Cc1c(O)ccc2ccccc12", "cytotoxicity": "68% (active)"}, {"smiles": "CCC(C)OC(=O)c1[nH]c2c(c1C)C(=O)CC(c1ccc(N(C)C)cc1)C2", "note": "(stereo not drawn)", "cytotoxicity": "4.6% (inactive)"}, {"smiles": "O=C(c1ccco1)N1CCN(c2c(-c3ccccc3)c3cc(Cl)ccc3[nH]c2=O)CC1", "cytotoxicity": "81.6% (active)"}, {"smiles": "COc1ccc(NC(=O)c2cc3n(n2)C(C(F)(F)F)CC(c2ccc4c(c2)OCO4)N3)cc1OC", "note": "(stereo not drawn)", "cytotoxicity": "69.1% (active)"}, {"smiles": "CC1=C(C(=O)Nc2ccccc2)C(c2ccco2)C(C#N)=C(SCC(=O)Nc2cccc(C)c2C)N1", "note": "(stereo not drawn)", "cytotoxicity": "79.6% (active)"}, {"smiles": "COC(=O)c1sccc1NC(=O)c1ccc(Cl)s1", "cytotoxicity": "1.5% (inactive)"}, {"smiles": "COc1ccccc1N1CCN(CCC(=O)Nc2ccc3c(c2)OCO3)CC1", "cytotoxicity": "7.5% (inactive)"}, {"smiles": "CCOc1ccc2nc(NCCO)[nH]c2c1", "cytotoxicity": "4.8% (inactive)"}, {"smiles": "CCCn1nc(CC(=O)O)c2ccccc2c1=O", "cytotoxicity": "0.6% (inactive)"}, {"smiles": "COCCSc1ccccc1C(=O)NCCCn1ccnc1", "cytotoxicity": "-28.4% (inactive)"}, {"smiles": "CCCCNS(=O)(=O)c1ccc2nc(SCC(=O)Nc3sccc3C#N)[nH]c2c1", "cytotoxicity": "80.6% (active)"}, {"smiles": "Cc1cccc(N2CCN(C(=O)CCn3c(=S)[nH]c4cc5c(cc4c3=O)OCO5)CC2C)c1", "note": "(stereo not drawn)", "cytotoxicity": "62.5% (active)"}, {"smiles": "O=C(Nc1ccc(S(=O)(=O)NCCc2ccccc2)cc1)c1ccc(Br)o1", "cytotoxicity": "15.9% (inactive)"}, {"smiles": "Cc1sc2ncnc(Sc3nnnn3-c3ccccc3)c2c1C", "cytotoxicity": "101% (active)"}, {"smiles": "COc1cccc(C(=O)CSc2nnc(CNc3nc(-c4ccccc4)cs3)n2C)c1", "cytotoxicity": "-0.3% (inactive)"}, {"smiles": "Cc1ccc(Cn2c(CN3CC(C)OC(C)C3)nc3c2c(=O)n(C)c(=O)n3C)cc1", "note": "(stereo not drawn)", "cytotoxicity": "-6.7% (inactive)"}, {"smiles": "Cc1ccc2cc3c(N)c(C(=O)N4CCOCC4)sc3nc2c1", "cytotoxicity": "-10.3% (inactive)"}, {"smiles": "CCCn1c(=N)n(CC(O)COc2cccc(C)c2)c2ccccc21", "note": "(stereo not drawn)", "cytotoxicity": "12.4% (inactive)"}, {"smiles": "Cc1[nH]n2c(=O)cc(C(C)(C)C)nc2c1-c1ccccc1", "cytotoxicity": "81.8% (active)"}, {"smiles": "CCCCOc1ccc(-c2ncc(Cl)cn2)cc1", "cytotoxicity": "-15% (inactive)"}, {"smiles": "CCCn1c(NC(=O)c2ccc(Cl)c(S(=O)(=O)N3CCCC3)c2)nc2ccccc21", "cytotoxicity": "37.6% (inactive)"}, {"smiles": "CCCCSc1nnc(C)c(=O)[nH]1", "cytotoxicity": "-3.8% (inactive)"}, {"smiles": "COc1ccc(C(=O)C(c2ccccc2)N2CCOCC2)cc1", "note": "(stereo not drawn)", "cytotoxicity": "-2.4% (inactive)"}, {"smiles": "COc1ccc(-n2c(SCC(=O)c3c(N)n(C)c(=O)n(C)c3=O)nc3ccccc32)cc1", "cytotoxicity": "7.4% (inactive)"}, {"smiles": "Cc1nc2c(c(=O)n1CCC1=CCCCC1)c1nc3ccccc3nc1n2/N=C/c1ccco1", "cytotoxicity": "63.1% (active)"}, {"smiles": "N=c1n(CCN2CCCCC2)c2ccccc2n1CC(O)COc1ccccc1", "note": "(stereo not drawn)", "cytotoxicity": "16% (inactive)"}, {"smiles": "CC(C)C(NS(=O)(=O)c1ccc2c(c1)oc(=O)n2C)C(=O)N1CCN(Cc2ccccc2)CC1", "note": "(stereo not drawn)", "cytotoxicity": "7.1% (inactive)"}, {"smiles": "Cn1c(=O)n(CC(=O)OCc2ccccc2)c(=O)c2c1nc1n2CCCN1C1CCCCC1", "cytotoxicity": "0.1% (inactive)"}, {"smiles": "COc1ccc(-c2oc3ncn4nc(Cc5ccccc5)nc4c3c2-c2ccc(OC)cc2)cc1", "cytotoxicity": "57% (active)"}, {"smiles": "COc1cc(NC(=O)Nc2ccccc2)c(OC)cc1NC(=O)CN1CCCCC1", "cytotoxicity": "-3.3% (inactive)"}, {"smiles": "CC(=O)c1c(N2CCCCC2)nc(=O)n(-c2ccccc2)c1C", "cytotoxicity": "-16.3% (inactive)"}, {"smiles": "COc1ccc(C2NC(=O)NC(C)=C2C(=O)Nc2cc(C)ccc2C)cc1OC", "note": "(stereo not drawn)", "cytotoxicity": "1.2% (inactive)"}, {"smiles": "CCN(CC)c1ccc(NC(=O)c2cccc(C)c2OC)c(C)c1", "cytotoxicity": "2.9% (inactive)"}, {"smiles": "COc1ccc(C2CC(=O)c3c([nH]c(C(=O)OC(C)C)c3C)C2)cc1OC", "note": "(stereo not drawn)", "cytotoxicity": "-16.2% (inactive)"}, {"smiles": "CCC(C)Sc1nnc(Cc2cc(=O)[nH]c(=O)[nH]2)n1-c1ccc(F)cc1", "note": "(stereo not drawn)", "cytotoxicity": "-12.7% (inactive)"}, {"smiles": "O=C(Cn1cnc2c(nnn2Cc2ccc(Cl)cc2)c1=O)NCC1CCCO1", "note": "(stereo not drawn)", "cytotoxicity": "-3.4% (inactive)"}, {"smiles": "Cc1cccc2cc(CN(CCCO)C(=O)Nc3ccccc3Cl)c(=O)[nH]c12", "cytotoxicity": "-2.4% (inactive)"}, {"smiles": "NC(=O)c1ccc(N2CCCCC2)c(N2C(=O)C3C4C=CC(C4)C3C2=O)c1", "note": "(stereo not drawn)", "cytotoxicity": "2.5% (inactive)"}, {"smiles": "O=C1COc2ccc3ccccc3c2CN1", "cytotoxicity": "-9.6% (inactive)"}, {"smiles": "COc1ccc(N(CC(=O)Nc2ccc(C)cn2)S(=O)(=O)c2c(C)noc2C)cc1", "cytotoxicity": "-11.9% (inactive)"}, {"smiles": "CCC(C)C(=O)Nc1c2c(nc3c1CCC3)CCCC2", "note": "(stereo not drawn)", "cytotoxicity": "-5.8% (inactive)"}, {"smiles": "O=C(COc1ccccc1)Nc1nc2ccccc2[nH]1", "cytotoxicity": "-1.5% (inactive)"}, {"smiles": "Cc1cccc(C2CC(c3ccccc3)Nc3ncnn32)c1", "note": "(stereo not drawn)", "cytotoxicity": "0% (inactive)"}, {"smiles": "O=C(Nc1nc(-c2ccco2)cs1)c1ccccc1", "cytotoxicity": "20.8% (inactive)"}, {"smiles": "CCOc1ccccc1NC(=O)CSc1nnnn1-c1ccc(C(=O)OC)cc1", "cytotoxicity": "0.9% (inactive)"}, {"smiles": "COc1ccc(-c2cc(C(F)F)n3ncc(C(=O)NCCCN4CCCC4=O)c3n2)cc1", "cytotoxicity": "-8.7% (inactive)"}, {"smiles": "CCOC(=O)c1cc(-c2ccc(/C=N\\n3cnnc3)o2)ccc1Cl", "cytotoxicity": "-11% (inactive)"}, {"smiles": "Nc1c(C(=O)OCC2CCCO2)c2nc3ccccc3nc2n1C1CCCCC1", "note": "(stereo not drawn)", "cytotoxicity": "-9.6% (inactive)"}, {"smiles": "Cc1cccc(N(CC(=O)NC2CCCCC2)C(=O)CCC(=O)Nc2cc(C)ccn2)c1", "cytotoxicity": "-11.1% (inactive)"}, {"smiles": "O=S(=O)(c1cccc(Cl)c1)N1CCCC1", "cytotoxicity": "-5.7% (inactive)"}]}]}
